Shown are actives, neighbours in structure and some others; about 1.7% of the full set was active somewhere.
EphB4 antag = EphB4-ephrin-B2 interaction antagonists, primary screen, biochemical, TNYL-RAW peptide probe, fluorescence polarization; AID 720, 2007; hit rate 0.15% among 97,000; EphB4 LBD / TNYL-RAW-Alexa532 peptide; inhibition, % at 7 µM;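 active means inhibition above the screen-wide mean inhibition plus 3 SD, cut at about 15% in these data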;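 further: 0% = DMSO wells and 100% = excess unlabeled TNYL-RAW peptide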
Plk1 PBD FP = Plk1 polo box domain binding inhibitors, primary screen, biochemical, fluorescence polarization. Serine/threonine-protein kinase PLK1 (Homo sapiens), P53350. Plk1 PBD phosphopeptide binding. inhibition, %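 (tested at about 20 µM)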. hit rate 0.13% among 97,000. AID 693, 2007; in the data active means inhibition above about 34%, passing the limit was not always enough
PLK1 kinase inh = human PLK1 kinase inhibitors, primary screen, biochemical, TR-FRET; Serine/threonine-protein kinase PLK1 (Homo sapiens), P53350; recombinant PLK1 kinase, TR-FRET peptide phosphorylation; hit rate 0.53% among 97,000; AID 619, 2007; inhibition, % at 10 µM;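 active means inhibition of 50% or more in the single-concentration screen; inactive means inhibition below 50%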;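 further: 0% = DMSO max control and 100% = H-89 dihydrochloride min control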
PTPN22 inh 2 = PTPN22 phosphatase inhibitors, primary screen, biochemical, DiFMUP fluorescence, 2 µM. Tyrosine-protein phosphatase non-receptor type 22 (Homo sapiens), Q9Y2R2. recombinant LYP catalytic domain. inhibition, % at 2 µM. hit rate 0.21% among 96,000. AID 640, 2007;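 active means inhibition at 2 µM at or above a set limit, the screen mean plus 3 SD, cut at about 24% in these data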;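 further: 0% = DMSO with enzyme and 100% = enzyme fully blocked by orthovanadate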
Target sequence (Q9Y2R2 whole entry, looked up, the tested form may be a part): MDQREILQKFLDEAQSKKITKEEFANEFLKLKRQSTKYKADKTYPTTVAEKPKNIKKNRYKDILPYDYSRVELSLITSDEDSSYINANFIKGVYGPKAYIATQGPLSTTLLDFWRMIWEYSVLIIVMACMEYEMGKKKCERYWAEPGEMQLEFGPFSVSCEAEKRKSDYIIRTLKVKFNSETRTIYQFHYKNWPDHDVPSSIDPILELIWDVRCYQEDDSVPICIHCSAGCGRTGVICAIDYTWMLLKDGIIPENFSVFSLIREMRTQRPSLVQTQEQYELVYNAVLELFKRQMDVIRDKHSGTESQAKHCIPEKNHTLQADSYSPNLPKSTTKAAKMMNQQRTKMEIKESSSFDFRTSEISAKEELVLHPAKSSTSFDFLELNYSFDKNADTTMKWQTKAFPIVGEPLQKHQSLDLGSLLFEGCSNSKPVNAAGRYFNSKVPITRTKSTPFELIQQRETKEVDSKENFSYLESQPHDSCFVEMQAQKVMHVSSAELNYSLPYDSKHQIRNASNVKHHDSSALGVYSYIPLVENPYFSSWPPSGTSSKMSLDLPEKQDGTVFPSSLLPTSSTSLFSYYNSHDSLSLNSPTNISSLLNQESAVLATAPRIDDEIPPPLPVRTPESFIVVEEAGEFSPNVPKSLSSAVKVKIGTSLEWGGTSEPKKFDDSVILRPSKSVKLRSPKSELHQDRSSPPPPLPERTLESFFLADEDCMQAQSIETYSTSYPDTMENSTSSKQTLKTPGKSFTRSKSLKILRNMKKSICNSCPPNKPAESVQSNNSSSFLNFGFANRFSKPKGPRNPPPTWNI
FAK inh = FAK kinase inhibitors, primary screen, biochemical; Focal adhesion kinase 1 (Homo sapiens), Q05397; biochemical FAK kinase activity assay; inhibition, %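 (tested at 7 µM)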; hit rate 0.84% among 97,000; in the data active means inhibition above about 19%;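 further: 0% = DMSO and 100% = reference compound high control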
LYP act = LYP phosphatase activators, primary screen, biochemical, DiFMUP fluorescence, 2 µM | activation, % at 2 µM | recombinant LYP; 0 = plate median, 100 = signal doubled | hit rate 0.11% among 96,000;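 active means activation at 2 µM above a set limit, the mean plus 5 SD, cut at about 37% in these data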
* hit, by the source's call; . = no result shown.

SMILES	EphB4 antag	Plk1 PBD FP	PLK1 kinase inh	PTPN22 inh 2	FAK inh	LYP act
CCCCCCCCC(=O)N/N=C/c1ccccn1	-2	15	36	13	6	-12
Cc1noc(C)c1Cn1nc(C(=O)O)c2ccccc2c1=O	-4	-16	51*	12	0	-12
CCCCCCCCC/C(=N\O)c1ccccn1	-4	-2	-7	28*	-6	-26
Nc1c(N2CCOCC2)cc(Cl)c2nonc12	-4	-11	-10	-5	1	4
CCN(CC)CCNC(=O)c1cn(C)c2ccc(S(=O)(=O)N(C)C3CCCCC3)cc2c1=O	-2	-17	55*	.	2	.
CCCCCCc1cc2cc(-c3nnc(-c4ccccc4OC)o3)c(=O)oc2cc1O	2	-202	-3	46*	2	-46
COc1ccc(Nc2nc(Nc3ccc(OC)cc3)nc(SC3=NCCS3)n2)cc1	-1	-11	-2	9	1	-7
O=C(O)CCC(=O)Nc1ccccc1C(=O)NC1CCCCC1	-4	-31	-7	0	0	0
Cc1cc(C)n2nc(SC3CCCCN(C(=O)c4ccc(F)cc4)C3=O)nc2n1 (centres undefined)	19*	-15	-9	-7	9	5
Cc1cccc2cc(CN(Cc3ccccc3)C(=O)c3cccc(F)c3)c(Cl)nc12	3	15	-15	16	8	-13
CCOC(=O)c1ccc(Nc2ncnc3nc[nH]c23)cc1	9	-38	68*	10	18	-12
Cc1noc(/C=C/N(C)C)c1S(=O)(=O)N1CCN(c2ccccc2)CC1	-5	10	69*	.	1	.
O=C(Cc1cccs1)Nc1nnc(Cc2ccccc2)s1	-4	-8	-21	-3	29*	1
CCOc1ccc(-n2cc(C(=O)NC(C)C)c3cc(OC)c(OC)cc3c2=O)cc1	3	0	54*	-3	8	7
CCCOc1ccc(/C(O)=C2/C(=O)C(=O)N(CCN(C)C)C2c2ccncc2)cc1 (centres undefined)	-8	26	-9	-3	0	1
CCCCCCc1cc2cc(-c3nnc(-c4cc(OC)c(OC)c(OC)c4)o3)c(=O)oc2cc1O	-2	-149	-11	43*	1	-43
CC1(C)Oc2ccc(NC(=O)c3ccco3)cc2O1	3	16	-4	-1	1	2
CCOC(=O)N1CCC(n2c(SCC(=O)N3CCCC3)nc3ccccc3c2=O)CC1	0	-12	-10	12	-2	-10
COc1cccc(OCC(O)CN2CCC(C)CC2)c1 (centres undefined)	-2	14	-5	1	-1	-2
COc1ccc2cc3cc(C(=O)N4CCN(Cc5ccc6c(c5)OCO6)CC4)oc3nc2c1	-3	0	-15	26*	1	-27
COc1ccccc1CNC(=O)C1CC(c2ccccc2[N+](=O)[O-])=NO1 (centres undefined)	-9	8	-17	4	0	1
O=C(Cc1ccccc1)Nc1c2c(nn1-c1cccc(Cl)c1)CS(=O)(=O)C2	-3	5	66*	-20	-4	17
Cn1c(=O)c2ncn(CC(=O)Nc3cccc(-c4nc5ccccc5s4)c3)c2n(C)c1=O	2	-4	0	12	10	-7
CC(=O)Nc1ccc(S(=O)(=O)NCc2ccc3c(c2)cc(C)n3C)cc1	-7	13	62*	.	5	.
NC(=O)c1cc(N)ccc1N1CCCC1	-1	-14	-11	-5	6	3
SMILES	EphB4 antag	Plk1 PBD FP	PLK1 kinase inh	PTPN22 inh 2	FAK inh	LYP act
CC(=O)CSc1nnc(Cc2ccc3c(c2)OCO3)o1	6	-4	-7	13	4	-14
O=S1(=O)N=C(Nc2ccc(N3CCOCC3)cc2)c2ccccc21	-1	-7	-3	8	-2	-9
O=C(CCCCCn1c(SCc2ccncc2)nc2ccccc2c1=O)NCc1ccco1	6	-15	-16	10	11	-9
c1nc(NCCN2CCOCC2)c2c3c(sc2n1)CCCCC3	2	8	-2	2	7	-4
CCC(=O)n1nc(-c2ccccc2)nc1SCC(=O)Nc1ccc(C)cc1	5	5	-16	2	2	2
CCCCC(=O)Nc1cc(C(=O)NCCc2ccccc2)ccc1Cl	-3	-24	-4	12	2	-7
COc1ccc(-n2c(=O)c3c4c(sc3n3cnnc23)CC(C)CC4)cc1 (centres undefined)	25*	-7	-9	0	0	-2
CCN1CCN(CCNC(=O)CS(=O)(=O)Cc2nc(-c3ccc(C)cc3)oc2C)CC1	1	-9	65*	.	-3	.
COc1ccc(NC2CC(=O)N(C(C)C)C2=O)cc1 (centres undefined)	0	10	54*	4	-2	-4
CCOC(=O)Cc1csc(NC(=S)NC(=O)c2ccc(Cl)cc2)n1	3	31	-19	26*	6	-23
N/C(=N\OC(=O)C1CCCCC1)c1ccccn1	-9	-6	-8	-16	-6	19
CCOC(=O)N1CCC(n2c(SCC(=O)NCc3ccccc3)nc3ccccc3c2=O)CC1	16*	15	-9	4	-6	-6
Nn1cnnc1N/N=C/c1cc(Br)cc(Br)c1O	9	-14	-7	28*	7	-24
Cc1nnc2sc(-c3ccc(NC(=O)c4ccc(-c5ccc(Br)cc5)o4)cc3)nn12	-5	-10	-13	-4	21*	3
O=C(O)c1ccccc1C1=Nc2ccc(O)cc2Oc2cc(O)ccc21	-4	50*	4	9	-3	-12
Cc1cccc2c1NC(C)CC2C (centres undefined)	-4	-9	-12	3	0	-1
O=c1c2ccccc2nc(-c2ccoc2)n1CCc1ccccc1	16*	3	-12	8	3	-9
O=C(CC1Oc2ccccc2NC1=O)NC1CCCC1 (centres undefined)	4	-11	69*	.	-4	.
COc1ccc(C(c2nnnn2Cc2cccs2)N2CCN(c3ccc(F)cc3)CC2)cc1OC (centres undefined)	2	-40	-6	-2	7	0
CCOC(=O)N1CCC(n2c(SCC(=O)NCCC3=CCCCC3)nc3ccccc3c2=O)CC1	15*	-9	-5	6	11	-8
Cc1cc(-c2ccccc2C(=O)O)on1	-3	17	-7	-4	-1	1
CCCCc1nc2n[nH]c(N)c2c2c1CCCC2	-4	-25	58*	-16	6	12

Compound activity from PubChem BioAssay.
